Compounds with a hit are over-represented: about 0.45% of the library has one in this group of screens.
CXXC DNA block – blocks binding of human MLL CXXC domain to DNA | MLL-CXXC / FITC-HOXA9 DNA fluorescence polarization | hit rate 0.037% among 290,000 | AID 2662 | Q03164 | Potency, µM (top dose mostly 115 µM), actives largely listed as inhibitors; active = well fitted inhibition curve with a large enough effect in the polarisation, with a control signal flat, not every such curve was filed as active; inconclusive = small, poorly fitted or top-dose-only effect, or effect the other way, or a change in a side signal; inactive = no such curve, though single readings can be large or run the other way; the % refers to the polarisation
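Steps: dispense CXXC domain solution (7 uM) → pin compounds or unlabeled HOX-A9 DNA control → 5 min ambient → add FLSN-HOX-A9 solution (50 nM) → spin → 30 min ambient → fluorescence polarization. Tris pH 7.5/NaCl/DTT/BSA buffer.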
MBNL1-CUG inh – inhibitors of human MBNL1 binding to CUG repeat RNA; Potency, µM (top dose mostly 57.5 µM), usual class: inhibitors; TR-FRET MBNL1-His/biotin-(CUG)12 binding, 665/545 ratio; hit rate 0.036% among 280,000; AID 2675; Q9NR56; active = well fitted inhibition curve with a large enough effect in the signal ratio, with a control signal flat, not every such curve was filed as active; inconclusive = small, poorly fitted or top-dose-only effect, or effect the other way, or a change in a side signal; inactive = no such curve, though single readings can be large or run the other way; the % refers to the signal ratio
Target sequence (Q9NR56 whole entry, looked up): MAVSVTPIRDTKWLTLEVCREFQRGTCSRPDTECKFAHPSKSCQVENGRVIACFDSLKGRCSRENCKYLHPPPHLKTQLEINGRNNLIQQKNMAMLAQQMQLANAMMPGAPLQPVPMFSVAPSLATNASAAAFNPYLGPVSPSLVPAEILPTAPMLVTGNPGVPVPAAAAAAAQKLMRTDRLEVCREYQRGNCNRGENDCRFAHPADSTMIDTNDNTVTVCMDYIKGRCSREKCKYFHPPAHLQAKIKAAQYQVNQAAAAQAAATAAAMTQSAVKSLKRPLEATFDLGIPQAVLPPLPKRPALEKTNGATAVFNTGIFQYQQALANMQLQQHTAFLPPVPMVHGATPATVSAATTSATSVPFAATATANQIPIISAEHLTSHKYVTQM
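Ratiometric TR-FRET (665 over 545 nm, excitation 340 nm) tracks disruption of MBNL1-His/biotin-(CUG)12 complex after 60 min at room temperature, with compounds at 92 nM to 58 uM final.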
Menin-MLL FL inh – displaces fluorescein MLL peptide from human menin. Fluorescence polarization, fluorescein-MLL peptide displacement from menin. FP activity change, % at 61.4 µM. 290,000 tested, under 10 active; active = well fitted curve in the direction sought with a large enough effect in the polarisation, not every such curve was filed as active; inconclusive = small, poorly fitted or top-dose-only effect, or effect the other way, or a change in a side signal; inactive = no such curve, though single readings can be large or run the other way; the % refers to the polarisation
Akt phos inh – blocks phosphorylation of Akt; Neuro2A IGF-stimulated pAkt S473 HTRF, 20 min; active compounds read low; activity change, % for hits at 50 µM; hit rate 0.32% among 360,000; AID 651550; in the data active = activity change below about -80%; inconclusive = mostly about -51% to -80%
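Neuro2A cells (4,500/well, DMEM with 0.5% FBS) were treated with compound at a single 50 µM final concentration, stimulated with 6 nM IGF for 20 min at 37 °C, and lysed. Phospho-Akt Ser473 was read by HTRF as 665/615 ratio ×10^4.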
Menin-MLL TR inh – menin-MLL binding inhibition, Texas Red mutant peptide. O00255. Menin + Texas Red MLL mutant peptide, fluorescence polarization. Potency, µM (series often up to 61.6 µM), usual class: inhibitors. hit rate 0.23% among 270,000; active = well fitted inhibition curve with a large enough effect in the polarisation, with a control signal flat, not every such curve was filed as active; inconclusive = small, poorly fitted or top-dose-only effect, or effect the other way, or a change in a side signal; inactive = no such curve, though single readings can be large or run the other way; the % refers to the polarisation
S-ASM inh – human S-ASM enzyme inhibition; placental ASM, HMU-PC fluorogenic substrate, 60 min; hit rate 0.006% among 340,000; Potency, µM (doses to about 57.5 µM), most hits filed as inhibitors; active = well fitted inhibition curve with a large enough effect; inconclusive = small, poorly fitted or top-dose-only effect; inactive = no such curve, though single readings can be large or run the other way
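HMU-PC0 cleavage (9 uM final) by human placental ASM, 60 min at 37 °C following 10 min compound exposure at RT; stopped at pH 10, fluorescence Ex 386/Em 447 nm.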
Numbers stand for hits; i = inactive; ? = inconclusive; nt = not tested or not shown.

SMILES | CXXC DNA block | MBNL1-CUG inh | Menin-MLL FL inh | Akt phos inh | Menin-MLL TR inh | S-ASM inh
CCC1Oc2ccccc2N(CC(=O)NCCCN2CCCC2)C1=O (stereo not drawn) | i | i | i | i | i | i
COc1ccc(-c2nnc(SCc3ccccn3)n2C)cc1 | i | i | i | -107.0% | i | i
CN(C)CCNCc1ccc(OC2CCCC2)cc1 | i | i | i | -114% | i | i
CCCCCC(O)/C=C/C=C\CCCCCCCC(=O)O (stereo not drawn) | nt | nt | i | nt | i | nt
O=C(CCNC(=O)Cn1cnc2ccccc2c1=O)NCC1COc2ccccc2O1 (stereo not drawn) | i | i | i | -107% | i | i
Cc1ccc(N=C2C(=O)Nc3ccccc32)cc1 | i | ? | i | i | i | i
CCCn1c(NC(=O)c2ccc(F)cc2)nc2ccccc21 | i | i | i | i | i | i
O=C(Oc1ccc(-c2nccc(-c3ccccn3)n2)cc1)c1cccc(C(F)(F)F)c1 | i | i | i | -96% | i | i
CCCCn1c(SCC(=O)Nc2cc(C)on2)nc2ccsc2c1=O | i | i | i | -101% | i | i
Cc1ccc(-n2c(SCC(=O)Nc3cc(C)on3)nc3ccccc3c2=O)cc1 | i | i | i | -85% | i | i
Cc1ccnc(NC(=O)c2ccc3c(c2)NC(=O)C(C)S3)c1 (stereo not drawn) | nt | nt | nt | i | nt | i
CCOc1ccc(C2C(C#N)=C(N)SC(N)=C2C#N)c(OCC)c1 | i | i | ? | -85.4% | ? | i
CC(C)N1C(=O)/C(=C\c2nc3ccccc3c(=O)[nH]2)c2ccccc21 | i | i | i | i | i | 32µM
O=C(CN(Cc1ccco1)C(=O)CNS(=O)(=O)c1ccccc1)NCc1ccccc1 | i | i | i | -120% | i | i
O=C(Oc1ccc(=O)n(-c2ccccc2)n1)c1ccccc1 | i | i | i | i | i | i
CCCNc1[nH]c(=O)n(C)c(=O)c1N=O | i | ? | i | i | i | i
O=C1CC(N2CCN(c3nc4ccccc4s3)CC2)C(=O)N1Cc1cccs1 (stereo not drawn) | i | i | i | -142.9% | i | ?
COc1ccccc1NC(=O)CSc1nnc(Cc2cccn2C)n1CCc1ccccc1 | i | i | i | -83.0% | i | i
CCOC(=O)c1ccc(NC(=O)C(=O)NCC2CCCO2)cc1 (stereo not drawn) | i | i | i | -108% | i | i
Cc1ccc(S(=O)(=O)NCC(=O)N2CCCC2)cc1 | i | i | i | i | i | i
CN(C)c1ccc(C(C(=O)NC2CCCC2)N(Cc2cccnc2)C(=O)c2snc(C(N)=O)c2N)cc1 (stereo not drawn) | i | ? | i | i | i | i
CCN(CC)CCCNC(=O)c1[nH]c(C)c(C(=O)NC2CCCCC2)c1C | i | i | i | -83% | nt | i
Nc1ccc(N2CCCCC2)c2nonc12 | i | ? | i | i | ? | i
CCOC(=O)N1CCN(C(=O)CN(Cc2ccc(Cl)cc2)S(=O)(=O)c2ccccc2)CC1 | i | i | i | -103% | i | i
CC1CCN(C(=S)NC(=O)c2ccccc2)CC1 | i | i | i | -111% | i | i
SMILES | CXXC DNA block | MBNL1-CUG inh | Menin-MLL FL inh | Akt phos inh | Menin-MLL TR inh | S-ASM inh
Cc1ccc(CNc2ccc(O)cc2)cc1 | nt | ? | i | i | 18µM | i
COCCNC(=O)CCn1c(=O)oc2ccccc21 | i | i | i | -109.4% | i | i
Nc1nccc2c1ncn2C1OC(CO)C(O)C1O (stereo not drawn) | nt | nt | nt | i | nt | nt
COc1cccc(C2C(C#N)=C(N)OC3=C2C(=O)CC(c2ccco2)C3)c1OCc1ccc(F)cc1 (stereo not drawn) | i | i | i | i | ? | i
CC(=O)c1sc(NC(=O)COc2ccc(C)c(C)c2)nc1C | i | i | i | i | i | i
COc1ccc(NC(=O)CSc2nnc(C3CC3)n2-c2ccccc2)cc1 | i | i | i | i | i | i
O=c1cc(CCl)[nH]c2nc3ccccc3n12 | i | nt | i | i | nt | i
O=C1NC(c2cccc3ccccc23)Nc2ccccc21 (stereo not drawn) | nt | nt | nt | i | nt | i
CC(=O)Nc1sc2c(c1C#N)CCCCC2 | i | ? | i | i | i | i
Cc1cccc(CNC(=O)C2CCCN(c3nn4c(=O)cc(C)nc4s3)C2)c1 (stereo not drawn) | nt | i | i | i | i | i
O=C(CN1C(=O)NC(Cc2ccccc2)C1=O)Nc1ccc(OC(F)F)cc1 (stereo not drawn) | nt | nt | nt | i | nt | i
Cc1cc(C)nc(N(C#N)CCOc2ccccc2)n1 | i | i | i | i | i | i
CC(C)(C)c1nn(-c2ccccc2)c2nc(Cl)c(C=O)cc12 | i | i | i | i | i | i
COc1ccc2nc(N3CCC(O)CC3)c(C#N)cc2c1 | i | ? | ? | i | i | i
CCOC(=O)N1CCN(C(=O)CCCn2nnnc2CN2CCC(C)CC2)CC1 | i | i | ? | i | i | i
COc1ccc(N(C(=O)c2ccco2)S(=O)(=O)c2cccs2)cc1 | i | i | i | -113% | i | i
COc1ccc(/C=N/NC(=O)c2cccc(Br)c2)cc1Cn1cc(Cl)cn1 | i | i | i | -103% | i | i
COc1ccc(/C=N/NC(=O)c2ccc(Br)cc2)cc1Cn1cc(Cl)cn1 | i | i | i | i | i | i
Cc1cc(C)c(C#N)c(SCCS(=O)(=O)c2ccc(Cl)cc2)n1 | i | i | i | i | nt | i
O=C(Nc1cc(C(F)(F)F)ccc1-n1cncn1)c1ccc(Cl)cc1 | i | i | i | -91% | i | i
C=CCOC(=O)c1ccccc1C(=O)OCC1CO1 (stereo not drawn) | nt | nt | nt | i | nt | i
CC(C)(C)NC(=O)COc1ccccc1C#N | i | i | i | i | i | i
COc1ccccc1NC(C)=O | i | i | i | i | i | i
COc1cc(S(=O)(=O)NC2CCCCC2)ccc1Cl | i | i | i | -119% | i | i
O=C(COC(=O)c1cccnc1SCC(=O)NCc1ccccc1)NCc1ccccc1 | i | i | i | -89% | nt | i
CCn1c(N)c(C(=O)N2CCOCC2)sc1=S | i | ? | i | -114% | i | i
COc1ccccc1C1CCN(C(=O)c2cccs2)CC1 | i | i | i | i | nt | i
